The results in this text go back to PubChem BioAssay (EPA / NIEHS).

Inconclusive results are not listed. Calls of active or inactive are those of the source. Rule for the calls: active = hit-call score of the fitted dose curve at least 0.9, where 1 is the maximum; inconclusive = response in the unintended direction; inactive = score below 0.9.

Test [1] addresses human LYN Proto-Oncogene, Src family Tyrosine Kinase (LynA), LYN (gene 4067) (UniProt P07948). Briefly: NVS_ENZ_hLynA: NovaScreen (NVS) Enzymatic Assay for human LYN Proto-Oncogene, Src family Tyrosine Kinase (LynA) (AID 2283173). An outline of the steps: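 Recombinant kinase with fluorescent substrate; product separated from substrate by electrophoretic mobility shift and read 1 h after dosing. Duplicate screen at 25 uM, then concentration-response up to 50 uM; activity scored as signal loss against DMSO.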

The target in test [2] is human Phosphodiesterase 4A1 (PDE4A1), PDE4A (gene 5141) (UniProt P27815). Briefly: NVS_ENZ_hPDE4A1: NovaScreen (NVS) Enzymatic Assay for human Phosphodiesterase 4A1 (PDE4A1) (AID 2283191). Summed up:
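Fluorescent substrate turnover by recombinant PDE4A1 read after 1 h by mobility-shift separation. Primary duplicate screen at 25 uM; hits retested in concentration series with a 50 uM maximum, relative to DMSO.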

Test [3] deals with human Protein Phosphatase, Mg2+/Mn2+ Dependent 1A (PPM1A), PPM1A (gene 5494) (UniProt P35813). Briefly: NVS_ENZ_hPPM1A: NovaScreen (NVS) Enzymatic Assay for human Protein Phosphatase, Mg2+/Mn2+ Dependent 1A (PPM1A) (AID 2283198). Summed up:
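Primary screen in duplicate at 25 uM, with actives then titrated to a maximum of 50 uM. Recombinant PPM1A dephosphorylation of fluorescent substrate measured at 1 h, with substrate and product separated by mobility shift; inhibition fitted against DMSO.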

Test [4] deals with human Matrix Metalloproteinase-1 (MMP1), MMP1 (gene 4312) (UniProt P03956). Briefly: NVS_ENZ_hMMP1: NovaScreen (NVS) Enzymatic Assay for human Matrix Metalloproteinase-1 (MMP1) (AID 2283181). The procedure: NVS_ENZ_hMMP1 is a biochemical, single-readout assay that uses extracted gene-proteins in a cell-free assay. Measurements were taken 1 hour after chemical dosing in a 96-well plate.NVS_ENZ_hMMP1 is one of one assay component(s) measured or calculated from the NVS_ENZ_hMMP1 assay. It is designed to make measurements of enzyme activity, a form of enzyme reporter, as detected with fluorescence intensity signals by Fluorescence technology.Data from the assay component NVS_ENZ_hMMP1 was analyzed into 1 assay endpoint. This assay endpoint, NVS_ENZ_hMMP1, was analyzed in the positive analysis fitting direction relative to DMSO as the negative control and baseline of activity. […] Furthermore, this assay endpoint can be referred to as a primary readout, because […]. […]
Chain of human Matrix Metalloproteinase-1 (MMP1), MMP1 (gene 4312) (P03956 whole entry, looked up): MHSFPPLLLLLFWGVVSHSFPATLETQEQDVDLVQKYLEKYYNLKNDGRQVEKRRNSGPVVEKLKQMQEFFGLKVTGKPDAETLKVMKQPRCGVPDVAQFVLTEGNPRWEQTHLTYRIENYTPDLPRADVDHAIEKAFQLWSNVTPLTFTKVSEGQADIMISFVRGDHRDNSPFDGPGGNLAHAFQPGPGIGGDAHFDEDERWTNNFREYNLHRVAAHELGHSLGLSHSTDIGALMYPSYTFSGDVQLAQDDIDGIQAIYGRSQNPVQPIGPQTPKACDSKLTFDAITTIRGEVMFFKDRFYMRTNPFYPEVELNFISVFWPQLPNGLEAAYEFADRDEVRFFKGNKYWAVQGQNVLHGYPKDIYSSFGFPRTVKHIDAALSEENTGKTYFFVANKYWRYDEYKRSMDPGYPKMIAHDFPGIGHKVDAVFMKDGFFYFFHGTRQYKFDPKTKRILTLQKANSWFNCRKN
Binding assays used specific radioligands (tritiated, iodinated) with non-radioactive competitive displacement ligands in agonist or antagonist protocols (as indicated) and various reference compounds and inhibitors to titrate specific binding to receptors and transporters. Most enzyme assays (CYPs, kinases, phosphatases, proteases, HDACs) used recombinant protein and specific substrates (fluorescence mostly, some colorimetric and radioactive) and inhibitors, followed by a biochemical separation of substrate and product. […]

In test [5] the target is human Matrix Metalloproteinase-3 (MMP3), MMP3 (gene 4314) (UniProt P08254). Briefly: NVS_ENZ_hMMP3: NovaScreen (NVS) Enzymatic Assay for human Matrix Metalloproteinase-3 (MMP3) (AID 2283185). Summed up: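 Fluorescent substrate turnover by recombinant MMP3 read after 1 h, signal loss scored against DMSO. Compounds first run in duplicate at 25 uM single dose, then actives confirmed by concentration series.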
Chain of human Matrix Metalloproteinase-3 (MMP3), MMP3 (gene 4314) (P08254 whole entry, looked up): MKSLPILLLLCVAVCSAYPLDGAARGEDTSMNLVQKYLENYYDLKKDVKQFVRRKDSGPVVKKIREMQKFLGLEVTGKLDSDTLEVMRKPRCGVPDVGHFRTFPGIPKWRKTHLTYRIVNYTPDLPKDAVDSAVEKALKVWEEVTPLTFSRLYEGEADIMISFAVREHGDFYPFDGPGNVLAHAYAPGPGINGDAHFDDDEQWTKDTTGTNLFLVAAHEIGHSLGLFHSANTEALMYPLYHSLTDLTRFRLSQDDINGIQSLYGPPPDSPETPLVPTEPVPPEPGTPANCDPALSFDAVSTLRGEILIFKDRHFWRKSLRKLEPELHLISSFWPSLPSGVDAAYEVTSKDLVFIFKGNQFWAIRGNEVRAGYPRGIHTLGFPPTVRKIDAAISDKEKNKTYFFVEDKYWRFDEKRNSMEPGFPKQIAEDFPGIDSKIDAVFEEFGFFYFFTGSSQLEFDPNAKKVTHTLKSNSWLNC

The target of test [6] is human Phosphoinositide 3-kinase alpha (PI3Ka), PIK3CA (gene 5290) (UniProt P42336). Briefly: NVS_ENZ_hPI3Ka: NovaScreen (NVS) Enzymatic Assay for human Phosphoinositide 3-kinase alpha (PI3Ka) (AID 2283196). Summed up:
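Recombinant human PI3Kα with fluorescent substrate, 1 h, product separated by electrophoretic mobility shift; 25 uM duplicate screen, hits (e.g., 30% inhibition) retested singly up to 50 uM; loss of signal vs DMSO.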

Test [7] addresses human Matrix Metalloproteinase-7 (MMP7), MMP7 (gene 4316) (UniProt P09237). Briefly: NVS_ENZ_hMMP7: NovaScreen (NVS) Enzymatic Assay for human Matrix Metalloproteinase-7 (MMP7) (AID 2283183). Summed up: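 Compounds first tested at 25 uM in duplicate, then at up to 50 uM in concentration series if active. Protease activity measured by fluorescence intensity 1 h after dosing, with fitting relative to DMSO.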

Test [8] has as its target human Matrix Metalloproteinase-2 (MMP2), MMP2 (gene 4313) (UniProt P08253). Briefly: NVS_ENZ_hMMP2: NovaScreen (NVS) Enzymatic Assay for human Matrix Metalloproteinase-2 (MMP2) (AID 2283184). An outline of the steps: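 Compounds first screened in duplicate at a single 25 uM, with actives followed up in concentration series. Recombinant human MMP2 cleaves a fluorogenic substrate; fluorescence taken at 1 h, inhibition fitted relative to DMSO.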

In test [9] the target is human Phosphodiesterase 5 (PDE5), PDE5A (gene 8654) (UniProt O76074). Briefly: NVS_ENZ_hPDE5: NovaScreen (NVS) Enzymatic Assay for human Phosphodiesterase 5 (PDE5) (AID 2283194). Summed up: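 Screening began in duplicate at 25 uM, with actives taken into concentration-response. Enzyme activity of recombinant PDE5 toward its substrate was measured at 1 h by fluorescence mobility-shift detection, relative to DMSO controls.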

Chain of human LYN Proto-Oncogene, Src family Tyrosine Kinase (LynA), LYN (gene 4067) (P07948 whole entry, looked up): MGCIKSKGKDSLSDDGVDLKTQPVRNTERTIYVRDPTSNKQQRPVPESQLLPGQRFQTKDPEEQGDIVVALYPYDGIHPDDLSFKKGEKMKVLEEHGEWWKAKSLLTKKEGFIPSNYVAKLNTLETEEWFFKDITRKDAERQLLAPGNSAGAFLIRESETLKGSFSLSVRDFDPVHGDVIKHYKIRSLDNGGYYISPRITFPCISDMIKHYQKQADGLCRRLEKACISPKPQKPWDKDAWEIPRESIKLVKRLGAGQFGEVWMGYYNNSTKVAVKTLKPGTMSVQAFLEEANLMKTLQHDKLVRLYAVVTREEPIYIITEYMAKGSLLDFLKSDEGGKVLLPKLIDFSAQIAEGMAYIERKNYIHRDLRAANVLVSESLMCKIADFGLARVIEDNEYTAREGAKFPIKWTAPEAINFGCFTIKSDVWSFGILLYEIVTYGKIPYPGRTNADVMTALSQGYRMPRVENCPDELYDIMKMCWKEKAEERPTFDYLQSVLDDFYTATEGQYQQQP
Chain of human Phosphoinositide 3-kinase alpha (PI3Ka), PIK3CA (gene 5290) (P42336 whole entry, looked up): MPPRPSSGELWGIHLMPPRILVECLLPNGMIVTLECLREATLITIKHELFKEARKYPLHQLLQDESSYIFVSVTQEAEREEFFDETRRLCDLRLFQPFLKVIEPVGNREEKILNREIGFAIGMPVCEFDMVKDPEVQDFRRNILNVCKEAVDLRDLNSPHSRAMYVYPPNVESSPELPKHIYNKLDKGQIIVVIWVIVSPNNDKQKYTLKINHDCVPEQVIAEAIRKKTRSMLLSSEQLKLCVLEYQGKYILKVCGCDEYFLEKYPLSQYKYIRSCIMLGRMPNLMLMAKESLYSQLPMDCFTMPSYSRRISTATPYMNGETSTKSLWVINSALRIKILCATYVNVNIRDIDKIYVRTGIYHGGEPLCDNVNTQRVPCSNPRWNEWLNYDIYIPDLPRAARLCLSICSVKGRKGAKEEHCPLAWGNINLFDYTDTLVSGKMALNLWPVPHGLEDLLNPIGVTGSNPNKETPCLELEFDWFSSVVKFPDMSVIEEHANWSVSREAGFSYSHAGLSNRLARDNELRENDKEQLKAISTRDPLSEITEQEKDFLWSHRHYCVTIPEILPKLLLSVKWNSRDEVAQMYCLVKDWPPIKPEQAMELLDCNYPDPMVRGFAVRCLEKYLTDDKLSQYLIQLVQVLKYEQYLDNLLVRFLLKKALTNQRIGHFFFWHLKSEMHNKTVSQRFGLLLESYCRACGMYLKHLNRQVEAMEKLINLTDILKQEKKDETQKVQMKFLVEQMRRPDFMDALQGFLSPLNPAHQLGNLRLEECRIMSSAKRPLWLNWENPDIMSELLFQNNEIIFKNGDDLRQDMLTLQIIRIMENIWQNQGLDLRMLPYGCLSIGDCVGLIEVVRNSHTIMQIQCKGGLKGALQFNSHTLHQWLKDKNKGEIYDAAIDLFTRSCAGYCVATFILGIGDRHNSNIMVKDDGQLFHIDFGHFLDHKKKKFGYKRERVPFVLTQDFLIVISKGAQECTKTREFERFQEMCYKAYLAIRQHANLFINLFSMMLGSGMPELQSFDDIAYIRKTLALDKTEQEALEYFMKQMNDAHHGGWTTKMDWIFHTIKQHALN
Chain of human Protein Phosphatase, Mg2+/Mn2+ Dependent 1A (PPM1A), PPM1A (gene 5494) (P35813 whole entry, looked up): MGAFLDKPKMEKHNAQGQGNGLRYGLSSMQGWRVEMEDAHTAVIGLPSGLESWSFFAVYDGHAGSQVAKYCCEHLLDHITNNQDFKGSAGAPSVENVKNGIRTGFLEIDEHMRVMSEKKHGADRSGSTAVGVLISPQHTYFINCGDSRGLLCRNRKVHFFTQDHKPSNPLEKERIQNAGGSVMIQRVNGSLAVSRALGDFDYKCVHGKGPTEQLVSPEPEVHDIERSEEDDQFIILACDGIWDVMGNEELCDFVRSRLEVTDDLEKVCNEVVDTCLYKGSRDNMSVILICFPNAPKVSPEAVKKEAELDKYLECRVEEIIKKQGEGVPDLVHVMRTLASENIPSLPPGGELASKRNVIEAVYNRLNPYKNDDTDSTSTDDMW
Chain of human Matrix Metalloproteinase-7 (MMP7), MMP7 (gene 4316) (P09237 whole entry, looked up): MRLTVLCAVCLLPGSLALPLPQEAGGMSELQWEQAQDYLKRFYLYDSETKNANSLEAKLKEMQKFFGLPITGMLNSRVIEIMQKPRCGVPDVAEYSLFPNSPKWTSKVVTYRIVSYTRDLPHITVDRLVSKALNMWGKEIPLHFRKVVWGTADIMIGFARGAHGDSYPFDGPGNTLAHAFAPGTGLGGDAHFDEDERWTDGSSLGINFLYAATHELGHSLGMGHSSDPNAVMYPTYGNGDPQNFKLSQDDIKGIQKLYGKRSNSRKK
Chain of human Phosphodiesterase 4A1 (PDE4A1), PDE4A (gene 5141) (P27815 whole entry, looked up): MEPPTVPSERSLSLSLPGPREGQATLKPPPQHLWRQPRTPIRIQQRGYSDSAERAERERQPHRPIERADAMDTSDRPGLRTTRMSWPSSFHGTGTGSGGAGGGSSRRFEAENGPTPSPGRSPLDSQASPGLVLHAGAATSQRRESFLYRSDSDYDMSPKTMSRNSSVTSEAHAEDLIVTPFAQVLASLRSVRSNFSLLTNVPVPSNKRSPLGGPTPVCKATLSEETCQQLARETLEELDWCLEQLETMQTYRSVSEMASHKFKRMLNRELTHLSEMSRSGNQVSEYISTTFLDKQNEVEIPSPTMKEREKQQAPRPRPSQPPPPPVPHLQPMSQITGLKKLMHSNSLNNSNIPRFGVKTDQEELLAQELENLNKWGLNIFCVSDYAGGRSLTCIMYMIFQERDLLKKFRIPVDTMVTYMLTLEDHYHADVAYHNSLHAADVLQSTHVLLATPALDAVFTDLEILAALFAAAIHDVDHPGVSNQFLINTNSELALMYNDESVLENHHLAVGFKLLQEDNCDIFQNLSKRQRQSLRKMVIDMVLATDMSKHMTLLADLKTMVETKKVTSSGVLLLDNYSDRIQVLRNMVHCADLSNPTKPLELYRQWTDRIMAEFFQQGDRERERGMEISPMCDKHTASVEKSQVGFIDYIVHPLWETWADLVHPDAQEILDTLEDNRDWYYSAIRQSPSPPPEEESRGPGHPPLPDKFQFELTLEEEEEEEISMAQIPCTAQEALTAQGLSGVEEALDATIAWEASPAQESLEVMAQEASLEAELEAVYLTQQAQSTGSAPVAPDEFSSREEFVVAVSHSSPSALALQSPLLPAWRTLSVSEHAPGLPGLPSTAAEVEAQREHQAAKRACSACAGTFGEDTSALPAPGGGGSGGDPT
Chain of human Matrix Metalloproteinase-2 (MMP2), MMP2 (gene 4313) (P08253 whole entry, looked up): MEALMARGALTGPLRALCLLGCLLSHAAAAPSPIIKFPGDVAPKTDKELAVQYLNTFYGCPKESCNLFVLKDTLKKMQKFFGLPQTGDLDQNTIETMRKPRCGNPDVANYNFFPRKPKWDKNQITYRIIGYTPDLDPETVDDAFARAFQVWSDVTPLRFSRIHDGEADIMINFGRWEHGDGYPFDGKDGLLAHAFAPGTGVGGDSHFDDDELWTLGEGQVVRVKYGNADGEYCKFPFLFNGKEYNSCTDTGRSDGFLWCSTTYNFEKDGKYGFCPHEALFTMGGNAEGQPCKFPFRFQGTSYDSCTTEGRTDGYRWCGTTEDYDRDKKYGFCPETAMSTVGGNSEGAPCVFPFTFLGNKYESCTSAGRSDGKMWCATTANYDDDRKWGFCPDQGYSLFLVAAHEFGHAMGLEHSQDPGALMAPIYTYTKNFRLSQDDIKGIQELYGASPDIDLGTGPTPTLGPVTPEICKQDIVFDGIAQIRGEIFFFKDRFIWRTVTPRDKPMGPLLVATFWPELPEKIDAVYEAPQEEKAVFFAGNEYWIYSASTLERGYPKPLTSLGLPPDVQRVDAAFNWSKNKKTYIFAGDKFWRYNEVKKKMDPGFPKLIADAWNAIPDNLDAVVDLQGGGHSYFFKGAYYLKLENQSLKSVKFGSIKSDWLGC

As to `O=C(N[C@H]1CN2CCC1CC2)c1ccc2c(c1)OCCO2`, the outcome in test [1], in test [2] and in [3] was inactive.

With `OCCN(CCO)CCO`, the outcome in [1] was inactive.

`CCCCCCCCCCCCc1cccc(S(=O)(=O)O)c1`: the AC50 was 9.41 µM (active) in test [4], 12.9 µM (active) in [5] and 7.17 µM (active) in test [6].

With `CCCCCCCCCCCCOS(=O)(=O)O`, in test [4], the AC50 was 7.91 µM (active).

With `COc1nn(C(=O)NS(=O)(=O)c2ccccc2OC(F)(F)F)c(=O)n1C`, in test [7], the molecule was classed as inactive.

Take `Clc1cccc(Cl)c1Cl`: the AC50 in [8] is 11.5 µM (active).

Turning to `O=C1c2ccccc2C(=O)C1C(=O)C(c1ccccc1)c1ccc(Cl)cc1` (stereo not drawn), in [6], the AC50 was 16.8 µM (active).

`Oc1c(Cl)cc(Cl)cc1Cl`: the molecule was classed as inactive in test [9].

Consider `COC(=O)Nc1cccc(OC(=O)Nc2cccc(C)c2)c1`, for which, in test [9], the result was inactive.
